# Results reported in PubChem BioAssay (Tox21).
# Several values for one entry are separate records, joined by “and”; a condition that tells them apart may be missing. Equal values may be shown once. Inconclusive results are not listed. Where a call stands in place of a potency, no number is given. A structure can be active in one record and inactive in another. Activity calls are given as the source filed them. Unless noted, calls come from the whole dose curve; as a rule, active = well fitted curve in the direction sought with a large enough effect in the repeat runs; inconclusive = weak or mixed curves; inactive = no such curve, though single readings can be large; an effect the other way counts as inactive or inconclusive.
# What was measured:
# [1] = qHTS assay to identify small molecule agonists of the hypoxia (HIF-1) signaling pathway - cell viability counter screen (AID 1224844; calls by dose curve; note: nearly all actives have a fitted effect of over 50% in size; note: potency is the fitted concentration of half-maximal effect); settings: HRE-bla ME-180 viability, CellTiter-Glo luminescence, 17 h; series mostly up to 76.8 µM
# Outline: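 Cells (HRE-bla ME-180, 2,000 per well) sat 5 hrs at 37C, got compound for 17 hrs, were read for CCF4-AM FRET, and were finally lysed with CellTiter-Glo for a 30 min room-temperature luminescence read.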
# [2] = qHTS assay to identify small molecule agonists of H2AX (AID 1224845; active = well fitted activation curve with a large enough effect in the signal ratio in the repeat runs, not every such curve was filed as active; the % refers to the signal ratio); settings: CHO-K1 phospho-H2AX Ser139 HTRF, 3 h; series mostly up to 154 µM
# Outline: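 Phospho-H2AX Ser139 measured by HTRF (ex 320 nm; em 665 and 620 nm) after 24 hr antibody incubation. Compounds, 15 concentrations, 0.76% DMSO, were applied to CHO-K1 cells for 3hr at 37C before lysis.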
# [3] = qHTS assay to identify small molecule agonists of the hypoxia (HIF-1) signaling pathway (AID 1224846; active = well fitted activation curve with a large enough effect in the signal ratio in the repeat runs, not every such curve was filed as active; the % refers to the signal ratio); settings: HRE-bla ME-180 cells, beta-lactamase ratio, 17 h; series mostly up to 76.8 µM
# Outline: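 A low-serum medium (0.5% dialyzed FBS) holding 2,000 HRE-bla ME-180 cells per well is preincubated for 5 hrs, dosed with compounds by pintool, and kept a further 17 hrs at 37C, 5% CO2 before CCF4-AM FRET detection of beta-lactamase.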
# [4] = qHTS assay to identify small molecule agonists of H2AX - cell viability counter screen (AID 1224847; calls by dose curve; note: top concentration of the series differs between compounds; nearly all actives have a fitted effect of over 30% in size); settings: CHO-K1 viability, CellTiter-Glo luminescence, 3 h; series mostly up to 154 µM
# Outline: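 Wild-type CHO-K1 cells (10% FBS medium) were plated overnight at 37C, exposed to compounds at 15 concentrations for 3 hr at 37C (0.76% DMSO final), and viability was read as CellTiter-Glo luminescence after 30 min at room temperature.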
# [5] = qHTS RealTime-Glo MT Cell Viability Assay in HepG2 cells - 24 hour (AID 1224867); settings: RealTime-Glo luminescence; series mostly up to 76.8 µM; note: nearly all actives have a fitted effect of over 50% in size
# Outline: (§1)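 Viability was tracked continuously by NanoLuc luminescence from prosubstrate reduced by living HepG2 cells, at successive time points over 40 h of compound exposure. Cells with reagent were preincubated 5 h at 37 °C before compound addition.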
# [6] = A CellTox Green Cytotoxicity Assay to monitor cytotoxicity in HEK293 cells - 0 hour (AID 1224869); settings: CellTox Green fluorescence; series mostly up to 76.8 µM; note: nearly all actives have a fitted effect of over 50% in size
# Outline: (§2)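 Fluorescence intensity, read at 0, 8, 16, 24, 32 and 40 h of compound treatment, reflected dye binding to DNA of dead HEK293 cells; compounds (23 nL, DMSO) were added 5 h after plating cells with reagent.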
# [7] = qHTS RealTime-Glo MT Cell Viability Assay in HepG2 cells - 40 hour (AID 1224870); settings: RealTime-Glo luminescence; series mostly up to 76.8 µM; note: nearly all actives have a fitted effect of over 50% in size
# Outline: (§3)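 Real-time viability: cells seeded at 600 per well together with NanoLuc and cell-permeant prosubstrate, compounds added after 5 h incubation. Luminescence tracked at 0, 8, 16, 24, 32 and 40 h of exposure.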
# [8] = A CellTox Green Cytotoxicity Assay to monitor cytotoxicity in HEK293 cells - 40 hour (AID 1224871); settings: CellTox Green fluorescence; series mostly up to 76.8 µM; note: nearly all actives have a fitted effect of over 45% in size; note: potency is the fitted concentration of half-maximal effect
# Outline: as §2
# [9] = qHTS RealTime-Glo MT Cell Viability Assay in HEK293 cells - 16 hour (AID 1224872); settings: RealTime-Glo luminescence; series mostly up to 76.8 µM
# Outline: (§4)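 Viability tracked continuously by luminescence as live cells reduce a prosubstrate for NanoLuc; HEK293 cells preincubated 5 h, compound-treated at 37 C, and read at 0, 8, 16, 24, 32 and 40 h.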
# [10] = qHTS RealTime-Glo MT Cell Viability Assay in HEK293 cells - 40 hour (AID 1224874); settings: RealTime-Glo luminescence; max response: stronger effect = lower value; note: nearly all actives have a fitted effect of over 50% in size
# Outline: (§5)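 Viable HEK293 cells reduce a cell-permeant prosubstrate; the product diffuses out and is consumed by NanoLuc in the medium to give light. Compounds went in after a 5 h incubation and plates were read over the treatment course.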
# [11] = A CellTox Green Cytotoxicity Assay to monitor cytotoxicity in HEK293 cells - 24 hour (AID 1224875); settings: CellTox Green fluorescence; series mostly up to 76.8 µM; note: nearly all actives have a fitted effect of over 45% in size
# Outline: as §2
# [12] = A CellTox Green Cytotoxicity Assay to monitor cytotoxicity in HepG2 cells - 16 hour (AID 1224876); settings: CellTox Green fluorescence; series mostly up to 76.8 µM; note: nearly all actives have a fitted effect of over 45% in size
# Outline: (§6)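 Using 1536-well format, dye-containing HepG2 suspension was seeded, allowed 5 h at 37 C/5% CO2, dosed by pintool with compounds, positive and negative controls, and imaged for fluorescence across 40 h.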
# [13] = qHTS RealTime-Glo MT Cell Viability Assay in HepG2 cells - 32 hour (AID 1224877); settings: RealTime-Glo luminescence; series mostly up to 76.8 µM; note: nearly all actives have a fitted effect of over 55% in size
# Outline: as §1
# [14] = A CellTox Green Cytotoxicity Assay to monitor cytotoxicity in HepG2 cells - 40 hour (AID 1224879); settings: CellTox Green fluorescence; series mostly up to 76.8 µM; note: nearly all actives have a fitted effect of over 40% in size
# Outline: as §6
# [15] = qHTS assay to identify small molecule antagonists of the estrogen related receptor (ERR) signaling pathway from Tox21 library (AID 1224848); settings: ERR reporter cell line, luciferase antagonist mode, 18 h; series mostly up to 92.4 µM; note: nearly all actives have a fitted effect of over 50% in size
# Outline: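 Antagonist-mode screen of the Tox21 10K library in an NTP-provided ERR reporter cell line; 18 h compound exposure at 37 C, luminescence measured with ONE-Glo.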
# [16] = qHTS assay to identify small molecule agonists of the estrogen related receptor (ERR) signaling pathway from Tox21 library (AID 1224849; calls by dose curve; note: nearly all actives have a fitted effect of over 15% in size); settings: ERR reporter cell line, ONE-Glo luciferase, 18 h
# Outline: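 Screening used an NTP-provided ERR luciferase cell line. Compounds in DMSO were added 6 h after seeding and left 18 h at 37 C before a 30 min ONE-Glo step and luminescence reading.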
# [17] = qHTS RealTime-Glo MT Cell Viability Assay in HEK293 cells - 32 hour (AID 1224868); settings: RealTime-Glo luminescence; series mostly up to 76.8 µM
# Outline: as §4
# [18] = A CellTox Green Cytotoxicity Assay to monitor cytotoxicity in HepG2 cells - 24 hour (AID 1224878); settings: CellTox Green fluorescence; series mostly up to 76.8 µM; note: nearly all actives have a fitted effect of over 45% in size
# Outline: as §6
# [19] = qHTS RealTime-Glo MT Cell Viability Assay in HEK293 cells - 0 hour (AID 1224880); settings: RealTime-Glo luminescence; series mostly up to 76.8 µM
# Outline: as §5
# [20] = qHTS RealTime-Glo MT Cell Viability Assay in HepG2 cells - 8 hour (AID 1224873); settings: RealTime-Glo luminescence; series mostly up to 76.8 µM; note: nearly all actives have a fitted effect of over 55% in size
# Outline: as §3
smiles,measurement,setting,value
C=CCCCCCCCCCC,Potency,[1],inactive
same,Potency,[2],inactive
same,outcome,[3],inactive
same,Potency,[4],inactive
same,Potency,[5],inactive
same,Potency,[6],inactive
same,Potency,[7],inactive
same,Potency,[8],inactive
same,Potency,[9],inactive
same,max response,[10],3.4% (inactive) and -2.24% (inactive)
same,Potency,[11],inactive
same,Potency,[12],inactive
same,Potency,[13],inactive
same,Potency,[14],inactive
ClC/C=C/CCl,Potency,[1],inactive
same,Potency,[2],inactive
same,Potency,[4],inactive
same,Potency,[15],inactive
same,"activity change, positive = activation",[16]; at 92.4 µM (top of the series),-1.09% (inactive) and 0.131% (inactive)
same,Potency,[5],inactive
same,Potency,[17],inactive
same,Potency,[6],inactive
same,Potency,[7],inactive
same,Potency,[8],inactive
same,Potency,[9],inactive
same,max response,[10],18.6% (inactive) and 9.13% (inactive)
same,Potency,[11],inactive
same,Potency,[12],inactive
same,Potency,[13],inactive
same,Potency,[18],inactive
same,Potency,[14],inactive
same,Potency,[19],inactive
CCC(Cc1c(I)cc(I)c(N)c1I)C(=O)O (centres undefined),Potency,[1],42.3 µM (active) and 15.1 µM (active)
same,Potency,[2],inactive
same,Potency,[4],inactive
same,Potency,[5],inactive
same,Potency,[17],inactive
same,Potency,[6],inactive
same,Potency,[7],inactive
same,Potency,[8],inactive
same,Potency,[9],inactive
same,Potency,[20],inactive
same,max response,[10],3.1% (inactive) and 8.35% (inactive)
same,Potency,[11],inactive
same,Potency,[12],inactive
same,Potency,[13],inactive
same,Potency,[18],inactive
same,Potency,[14],inactive
CCCCCC1C(=O)CCC1CC(=O)OC (centres undefined),Potency,[1],inactive
same,Potency,[2],inactive
same,Potency,[4],inactive
same,Potency,[15],inactive
same,"activity change, positive = activation",[16]; at 92.4 µM (top of the series),0.33% (inactive) and 0.3% (inactive)
same,Potency,[5],inactive
same,Potency,[17],inactive
same,Potency,[6],inactive
same,Potency,[7],inactive
same,Potency,[8],inactive
same,Potency,[9],inactive
same,Potency,[20],inactive
same,max response,[10],0.863% (inactive) and -10.7% (inactive)
same,Potency,[11],inactive
same,Potency,[12],inactive
same,Potency,[13],inactive
same,Potency,[18],inactive
same,Potency,[14],inactive
same,Potency,[19],inactive
CCC(=O)O[C@H]1[C@H](O[C@@H]2[C@@H](C)[C@H](O[C@H]3C[C@@](C)(OC)[C@@H](O)[C@H](C)O3)[C@@H](C)C(=O)O[C@H](CC)[C@@](C)(O)[C@H](O)[C@@H](C)C(=O)[C@H](C)C[C@@]2(C)O)O[C@H](C)C[C@@H]1N(C)C,Potency,[1],25.8 µM (active) and inactive
same,Potency,[2],inactive
same,outcome,[3],inactive
same,Potency,[4],inactive
same,Potency,[5],inactive
same,Potency,[6],inactive
same,Potency,[7],inactive
same,Potency,[8],28.9 µM (active) and inactive
same,Potency,[9],inactive
same,Potency,[20],inactive
same,max response,[10],-5.5% (inactive)
same,Potency,[12],inactive
same,Potency,[13],inactive
same,Potency,[18],inactive
same,Potency,[14],inactive
C=C[C@H]1CN2CC[C@H]1C[C@H]2[C@H](O)c1ccnc2ccc(OC)cc12,Potency,[1],inactive
same,Potency,[2],inactive
same,Potency,[4],inactive
same,Potency,[5],inactive
same,Potency,[17],inactive
same,Potency,[6],inactive
same,Potency,[7],inactive
same,Potency,[8],inactive
same,Potency,[9],inactive
same,Potency,[20],inactive
same,max response,[10],-26.3% (inactive) and -11.8% (inactive)
same,Potency,[11],inactive
same,Potency,[12],inactive
same,Potency,[13],inactive
same,Potency,[18],inactive
same,Potency,[14],inactive
same,Potency,[19],inactive
COc1ccc(C(=O)c2ccccc2O)c(O)c1,Potency,[1],inactive
same,Potency,[2],inactive
same,outcome,[3],inactive
same,Potency,[15],inactive
same,"activity change, positive = activation",[16]; at 42.5 µM (top of the series),-1.96% (inactive)
same,"activity change, positive = activation",[16]; at 92.4 µM (top of the series),-27.1% (inactive)
same,Potency,[5],inactive
same,Potency,[6],inactive
same,Potency,[7],inactive
same,Potency,[8],34.6 µM (active)
same,Potency,[9],inactive
same,Potency,[20],inactive
same,max response,[10],-10.4% (inactive)
same,Potency,[11],inactive
same,Potency,[12],inactive
same,Potency,[13],inactive
same,Potency,[18],inactive
same,Potency,[14],inactive
same,Potency,[19],inactive
CC[C@]12CCCN3CCc4c(n(c5ccccc45)[C@@](O)(C(=O)OC)C1)[C@@H]32,Potency,[1],inactive
same,Potency,[2],inactive
same,Potency,[4],inactive
same,Potency,[15],inactive
same,"activity change, positive = activation",[16]; at 42.5 µM (top of the series),7.75% (inactive)
same,"activity change, positive = activation",[16]; at 92.4 µM (top of the series),-6.91% (inactive)
same,Potency,[5],inactive
same,Potency,[6],inactive
same,Potency,[7],inactive
same,Potency,[8],inactive
same,Potency,[9],inactive
same,Potency,[20],inactive
same,max response,[10],-23.5% (inactive)
same,Potency,[11],inactive
same,Potency,[12],inactive
same,Potency,[13],inactive
same,Potency,[14],inactive
same,Potency,[19],inactive
CCCCCCCCCCCCO,Potency,[1],inactive
same,Potency,[2],inactive
same,outcome,[3],inactive
same,Potency,[4],inactive
same,Potency,[5],inactive
same,Potency,[6],inactive
same,Potency,[7],inactive
same,Potency,[8],4.84 µM (active)
same,Potency,[9],inactive
same,Potency,[20],inactive
same,max response,[10],-4.3% (inactive) and -1.21% (inactive)
same,Potency,[11],inactive
same,Potency,[12],inactive
same,Potency,[13],inactive
same,Potency,[14],inactive
same,Potency,[19],inactive
O=C1CCc2ccccc2O1,Potency,[1],inactive
same,Potency,[2],inactive
same,Potency,[4],inactive
same,Potency,[15],inactive
same,"activity change, positive = activation",[16]; at 92.4 µM (top of the series),-2.99% (inactive) and -9.1% (inactive)
same,Potency,[5],inactive
same,Potency,[6],inactive
same,Potency,[7],inactive
same,Potency,[8],inactive
same,Potency,[9],inactive
same,Potency,[20],inactive
same,max response,[10],3.8% (inactive) and -0.872% (inactive)
same,Potency,[12],inactive
same,Potency,[13],inactive
same,Potency,[18],inactive
same,Potency,[14],inactive
same,Potency,[19],inactive
